# Measurements reported in PubChem BioAssay (EPA / NIEHS).
# Records with an inconclusive call do not appear. Calls of active or inactive are those of the source. Rule for the calls: active = hit-call score of the fitted dose curve at least 0.9, where 1 is the maximum; inconclusive = response in the unintended direction; inactive = score below 0.9. Where a SMILES comes first, the peptide text is derived from it. Bridges are numbered along the chain shown (N, C = ends). [ ]: non-standard residue; d: D form. Orn = NCCC[C@H](N)C(=O)O; Mpa = O=C(O)CCS
# Tests used:
# [1] = TOX21_p53_BLA_p2_viability: Viability Assessment in the Tox21 HCT-116 p53 Agonism Beta-lactamase Assay, Phase 2 (AID 2283591);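 note: actives lower the ATP signal meaning cytotoxicity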
# Summary of the method: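 HCT116 p53-bla cells, 4000/well, dosed after 5 h plating (217-fold dilution of DMSO stocks) and incubated 16 h at 37C. Viability taken as cellular ATP by CellTiter-Glo luminescence after 30 min RT; signal loss marks cytotoxicity.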
# [2] = TOX21_p53_BLA_p3_viability: Viability Assessment in the Tox21 HCT-116 p53 Agonism Beta-lactamase Assay, Phase 3 (AID 2283593);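 note: cells exposed to compound for 16 h before reading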
# Summary of the method: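 HCT116 cells, 4000/well, dosed 5 h after plating by pin transfer (217-fold dilution from DMSO stock) and incubated 16 h at 37C, 5% CO2. Viability read as ATP luminescence with CellTiter-Glo after 30 min at room temperature.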
# [3] = TOX21_p53_BLA_p4_viability: Viability Assessment in the Tox21 HCT-116 p53 Agonism Beta-lactamase Assay, Phase 4 (AID 2283597);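 note: hits lower the luminescence signal meaning cytotoxicity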
# Summary of the method: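 4000 HCT116 cells per well; 5 h attachment; compounds from DMSO, 217-fold dilution; 16 h at 37C. Then CCF4-AM, 2 h RT, followed by CellTiter-Glo, 30 min RT, luminescence. Decrease = cytotoxicity.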
# [4] = TOX21_p53_BLA_p5_viability: Viability Assessment in the Tox21 HCT-116 p53 Agonism Beta-lactamase Assay, Phase 5 (AID 2283600)
# Summary of the method: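 Decreased CellTiter-Glo luminescence denotes lost viability. Exposure: 16 h at 37C, 5% CO2, with compounds from DMSO stocks diluted 217-fold in wells of 4000 cells.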
# [5] = molecular target: Cellular tumor antigen p53 (Homo sapiens) (UniProt P04637); experiment: TOX21_p53_BLA_p4_ratio: Tox21 HCT-116 p53 Agonism Beta-lactamase Assay, Ratio, Phase 4 (AID 2283601)
# Summary of the method: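 HCT-116 p53 beta-lactamase reporter cells (4000/well) preincubated 5 h, then compound (217-fold dilution of DMSO stock) for 16 h at 37C. CCF4-AM substrate added 2 h at room temperature; 460/530 nm emission ratio fitted upward versus DMSO.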
# [6] = molecular target: Cellular tumor antigen p53 (Homo sapiens) (UniProt P04637); experiment: TOX21_p53_BLA_p5_ratio: Tox21 HCT-116 p53 Agonism Beta-lactamase Assay, Ratio, Phase 5 (AID 2283599)
# Summary of the method: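 HCT-116 p53-bla cells (4000/well) plated 5 h, dosed with compound (217-fold DMSO dilution) for 16 h at 37 C; CCF4-AM substrate 2 h at room temperature. Activity is the 460/530 nm emission ratio (405 nm excitation), fitted in gain-of-signal direction versus DMSO.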
# [7] = molecular target: Cellular tumor antigen p53 (Homo sapiens) (UniProt P04637); experiment: TOX21_p53_BLA_p3_ratio: Tox21 HCT-116 p53 Agonism Beta-lactamase Assay, Ratio, Phase 3 (AID 2283596)
# Summary of the method: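 Cells were seeded at 4000/well, rested 5 h at 37C, then dosed with DMSO compound solutions (217-fold dilution) for 16 h. CCF4-AM substrate was loaded for 2 h at room temperature, and the 460/530 nm emission ratio was fitted for gain of signal versus DMSO.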
# Cellular tumor antigen p53 (Homo sapiens), sequence (P04637 whole entry, looked up): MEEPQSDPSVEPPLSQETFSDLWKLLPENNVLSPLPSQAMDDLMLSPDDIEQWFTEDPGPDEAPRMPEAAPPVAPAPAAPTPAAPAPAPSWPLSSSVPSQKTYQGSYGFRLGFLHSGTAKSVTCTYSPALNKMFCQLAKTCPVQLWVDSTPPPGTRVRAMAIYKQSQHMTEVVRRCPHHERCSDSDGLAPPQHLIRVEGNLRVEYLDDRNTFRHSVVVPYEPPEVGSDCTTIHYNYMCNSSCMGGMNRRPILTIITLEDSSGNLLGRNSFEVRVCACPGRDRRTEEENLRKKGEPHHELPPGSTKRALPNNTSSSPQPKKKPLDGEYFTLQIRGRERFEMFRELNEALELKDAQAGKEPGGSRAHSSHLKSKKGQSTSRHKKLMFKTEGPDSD
Structure (SMILES),outcome [1],outcome [2],outcome [3],outcome [4],outcome [5],AC50 [3],outcome [6],outcome [7]
CCN(CC)C(=O)c1cccnc1,inactive,inactive,inactive,inactive,–,–,–,–
CCOc1ccc(C[C@H]2NC(=O)CCSSC[C@@H](C(=O)N3CCC[C@H]3C(=O)N[C@@H](CCCN)C(=O)NCC(N)=O)NC(=O)[C@H](CC(N)=O)NC(=O)[C@H]([C@@H](C)O)NC(=O)[C@H]([C@@H](C)CC)NC2=O)cc1 ([Mpa][dY](Et)ITNCP[Orn]G-NH2; disulfide 1-6),inactive,inactive,inactive,inactive,inactive,–,–,–
O=c1[nH]c2ccccc2n1CCCN1CCN(C(c2ccccc2)c2ccccc2)CC1,inactive,inactive,–,inactive,–,31.3 µM (active),–,–
CCCC(=O)O[C@]1(C(=O)COC(=O)CC)[C@@H](C)C[C@H]2[C@@H]3CCC4=CC(=O)C=C[C@]4(C)[C@@]3(F)[C@@H](O)C[C@@]21C,inactive,inactive,inactive,inactive,–,–,–,–
CCCCCCCCCCCC(=O)N(CC)CC,inactive,inactive,–,inactive,–,–,inactive,–
NC(=O)C1c2ccccc2CCc2ccccc21,inactive,inactive,–,–,–,–,inactive,–
O=C(O)c1cccc(/C=C2/C[C@@H]3[C@@H](/C=C/[C@@H](O)C4CCCCC4)[C@H](O)C[C@@H]3O2)c1,inactive,inactive,–,inactive,inactive,–,inactive,–
CN(C)CC/C=C1/c2ccccc2COc2ccc(CC(=O)O)cc21,inactive,–,inactive,inactive,inactive,–,inactive,inactive
CC(C)Cc1nccs1,inactive,–,inactive,–,–,–,inactive,inactive
CS(=O)(=O)OCCCNCCCOS(C)(=O)=O,inactive,–,inactive,inactive,inactive,–,inactive,inactive
O=C(CCc1ccc(O)cc1)c1c(O)cc(O)cc1O,inactive,inactive,–,inactive,inactive,–,–,–
CCCCN1C=CN(C)C1,inactive,–,inactive,inactive,–,–,inactive,inactive
CCCC(=O)O[C@]1(C(=O)COC(C)=O)CC[C@H]2[C@@H]3C[C@H](F)C4=CC(=O)C=C[C@]4(C)[C@@]3(F)[C@@H](O)C[C@@]21C,inactive,inactive,–,–,inactive,–,–,–
O=C1c2ccccc2-c2ccccc21,inactive,–,inactive,–,–,–,inactive,inactive
CC(=O)c1ccc2c(c1)N(CCCN(C)C)c1ccccc1S2,inactive,–,inactive,–,–,–,inactive,inactive
BrC/C=C/CBr,inactive,–,inactive,inactive,–,–,inactive,inactive
